Assay outcomes: PubChem, National Center for Advancing Translational Sciences (NCATS)
The list is not random: actives were taken first. Their share in the collection is about 0.77%.
KAT2A inh: GCN5L2 (KAT2A) acetyltransferase inhibition; GCN5L2 HAT assay, ThioGlo1 CoA-SH fluorescence; Potency, µM (top dose mostly 58.9 µM), without a hit: top-dose activity change, negative = inhibition, most hits filed as inhibitors; 390,000 compounds, 0.21% hits; note: potency is the fitted concentration of half-maximal effect; % is set by controls: 0 for no effect and ±100 for the full control effect
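Compounds, pin-transferred from DMSO stocks, meet 20nM GCN5L2 for 15 min before the reaction begins with H3(1-25) peptide (75uM) and acetyl-CoA (70uM). Thiol-reactive ThioGlo1 reports CoA release over 20 min at room temperature.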
Vif-APOBEC3F blk: inhibitors of Vif-A3F interaction. HeLa A3F-eYFP + Vif (tagged APOBEC3F with the HIV-1 protein that degrades it), YFP fluorescence increase. AID 602313. 390,000 compounds, 0.2% hits. Potency, µM (series often up to 46.1 µM), for the others: top-dose activity, negative = active; note: potency is the fitted concentration of half-maximal effect; % of control where 0% means no effect; nearly all actives have a fitted effect of over 65% in size
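Fluorescence increase (Ex 488/Em 500-530) after overnight compound treatment at 37 deg C flags inhibition of Vif-driven A3F-eYFP loss in stable HeLa A3F-eYFP/Vif cells seeded overnight beforehand.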
PKM2 act: activators of human pyruvate kinase M2; P14618; purified PKM2, Kinase-Glo ATP luminescence, activation; response scale: 0% is enzyme alone, no compound; Potency, µM (titrated, usually from 57.5 µM), inactives show top-dose activation, most hits filed as activators; 260,000 compounds, 0.34% hits; note: potency is the fitted concentration of half-maximal effect; % is set by controls: 0 for no effect and ±100 for the full control effect; nearly all actives have a fitted effect of over 55% in size
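Purified hPK-M2 (>95% pure) converted ADP (0.1 mM final) to ATP with 0.5 mM PEP in 50 mM imidazole pH7.2, KCl, MgCl2, Tween 20, BSA; 1 h at room temperature. ATP detected by Kinase-Glo luminescence.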
IL2 activator: activators of IL-2; activation, % (series mostly up to about 46 µM); 360,000 compounds, 0.065% hits; IL-2 activation reporter assay, cell-based qHTS; stimulated with anti-CD3/CD4/CD28 beads; in transgenic mouse T cells; AID 652025; in the data active = activation above about 50%; inconclusive = mostly about 30% to 49%; note: 0% is about no effect
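EGFP and DsRed fluorescence is measured by plate cytometry in unstimulated transgenic mouse T cells exposed to compound for 60 minutes, then stimulated 18 hours at 37 degrees C with anti-CD3/anti-CD4 beads plus anti-CD28.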
Vif-A3G inh: Vif-A3G binding inhibition; Q9HC16; AID 602310; Potency, µM (titrated, usually from 46.1 µM), for inactives: at the top dose activity, negative = active, hits mostly inhibitors; 410,000 compounds, 0.076% hits; HeLa A3G-eYFP + Vif (tagged APOBEC3G with the HIV-1 protein that degrades it), YFP fluorescence, overnight; note: potency is the fitted concentration of half-maximal effect; % is set by controls: 0 for no effect and ±100 for the full control effect; nearly all actives have a fitted effect of over 60% in size
Target sequence (Q9HC16 whole entry, looked up): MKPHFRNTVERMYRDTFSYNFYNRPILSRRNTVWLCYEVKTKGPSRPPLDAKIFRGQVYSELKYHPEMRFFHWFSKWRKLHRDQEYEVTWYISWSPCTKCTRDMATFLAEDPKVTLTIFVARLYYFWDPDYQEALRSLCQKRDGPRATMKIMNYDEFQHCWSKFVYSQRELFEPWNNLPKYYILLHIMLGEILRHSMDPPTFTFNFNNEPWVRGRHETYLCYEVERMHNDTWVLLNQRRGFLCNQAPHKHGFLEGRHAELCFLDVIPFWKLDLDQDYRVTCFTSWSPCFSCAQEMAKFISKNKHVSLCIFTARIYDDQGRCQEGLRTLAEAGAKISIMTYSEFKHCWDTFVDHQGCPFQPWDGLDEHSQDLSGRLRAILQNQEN
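HeLa cells stably expressing Vif and C-terminally eYFP-tagged A3G, seeded overnight at 37 deg C, then exposed to compound by pintool overnight at 37 deg C. Rise in yellow fluorescence (Ex 488/Em 500-530, Acumen) marks blocked Vif-driven A3G degradation.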
GoLoco inh red: inhibitors of human Gai1-RGS12 GoLoco interaction (red fluorophore) | P63096 | Gai1:RGS12 GoLoco peptide FP, rhodamine, 10 min | Potency, µM (highest dose often 61.6 µM), inactives show top-dose activity, negative = inhibition, most hits filed as inhibitors | 230,000 compounds, 0.44% hits | AID 880; active = well fitted inhibition curve with a large enough effect, not every such curve was filed as active; inactive = no such curve, though single readings can be large or run the other way; note: potency is the fitted concentration of half-maximal effect; % is set by controls: 0 for no effect and ±100 for the full control effect; nearly all actives have a fitted effect of over 30% in size
Starred values were filed as active, the others as inactive; ? = inconclusive; / = no result shown; ! = repeats disagree; [ ] = another dose, or the depositor's remark. Unless noted, calls come from the whole dose curve; as a rule, active = well fitted curve in the direction sought with a large enough effect; inconclusive = small, poorly fitted or top-dose-only effect, or another doubt; inactive = no such curve, though single readings can be large; an effect the other way counts as inactive or inconclusive.

SMILES	KAT2A inh	Vif-APOBEC3F blk	PKM2 act	IL2 activator	Vif-A3G inh	GoLoco inh red
Cc1ccc(N2C(=O)NC(=O)/C(=C/c3ccc(-c4ccc(C(=O)O)c(Cl)c4)o3)C2=O)cc1	?	-12%	25µM*	1	5%	102%
CCCCC/C=C\C/C=C\CCCCCCCCCC(=O)NCCO	/	/	/	/	/	0%
ClC1=C(Cl)C2(Cl)C3C(Cl)C=CC3C1(Cl)C2(Cl)Cl (stereo unspecified)	-14%	-22%	/	-1	-1%	20µM*!
COC(=O)C1=C(c2cccc(OC)c2OC)C[C@@H]2CC[C@H]1N2C(=O)NC1CC1	/	4%	/	0	0%	/
C=C(C)[C@H]1CN[C@H](C(=O)O)[C@H]1CC(=O)O	32µM*!	0%	/	0	0%	11%
Cc1ccc(-c2cn3c(=S)[nH]nc3s2)cc1	14µM*	3%	-15%	0	-9%	1%
Cc1ccccc1OP(N)(=O)Oc1ccccc1C	-3%	-2%	2%	1	-3%	2%
CCC(C)N1C(=O)/C(=C\c2ccc(N3CCCCCC3)cc2)C(=O)NC1=S (stereo unspecified)	-8%	22µM*	-5%	3	-1%	118%
CC(C)C(=O)Nc1nnc(CCN(CCc2nnc(NC(=O)C(C)C)s2)[N+](=O)[O-])s1	-6%	10%	0%	0	1%	6%
Nc1ncnc2c1ncn2[C@@H]1O[C@@H]2COP(O)(=S)O[C@H]2[C@H]1O (stereo partly specified)	/	/	/	/	3%	/
O=C(c1ccc2c(c1)N(Cc1ccccc1)CCS2)N1CCC2(CC1)OCCO2	-13%	10%	/	0	1%	/
COP(=O)(OC)Oc1ccc(C(O)C(Cl)(Cl)Cl)cc1 (stereo unspecified)	0%	-2%	3%	0	-3%	5%
CCn1ccnc1CN1CCCC(C(=O)c2cccc(C(F)(F)F)c2)C1 (stereo unspecified)	0%	?	0%	0	-5%	2%
O=C(CCNC(=O)N1C[C@H]2C[C@@H](C1)c1cccc(=O)n1C2)Nc1ccc(F)cc1	16%	2%	?	0	5%	/
C=C(C)[C@H]1CN[C@H](C(=O)O)[C@@H]1CC(=O)O	-22%[0.501 µM]	/	/	/	/	-6%
COCCCNC(=O)c1c(N)n(Cc2ccco2)c2nc3ccccc3nc12	-7%	-9%	25µM*	0	-14%	2%
O=C1NC(=O)N(c2ccc3c(c2)OCO3)C(=O)/C1=C/c1cccs1	-2%	-12%	11µM*	-2	0%	31%
CCCCC/C=C\C/C=C\C/C=C\C/C=C\CCCC(=O)NCCc1ccc(O)c(O)c1	18µM*	/	/	/	/	-11%
O=c1c2ccccc2[se]n1-c1ccccc1	0.4µM*	?	-85%	-1	-4%	2.8µM*!
O=C1NC(=O)C(=Cc2coc3ccc(O)cc3c2=O)C(=O)N1	-2%	-29%	32µM*	0	-6%	1%
Cc1cc(/C=C2\C(=O)NC(=O)N(c3ccc(Cl)cc3)C2=O)c(C)n1-c1sc2c(c1C#N)CCCC2	33%	-18%	26%	-2	-7%	94%
COCCNC(=O)c1c(NC(=O)c2ccc(Br)o2)n(Cc2ccccc2)c2nc3ccccc3nc12	?	11µM*	13%	2	?	11%
CCN(CC)c1ccc(/C=N/c2sc3c(c2C#N)C2CCN3CC2)c(O)c1	-9%	-792%	-3%	53*	?	116%
C[C@]12CC[C@@H]3c4ccc(OC(=O)N(CCCl)CCCl)cc4CC[C@H]3[C@@H]1CC[C@@H]2O	13µM*	/	/	/	/	/
CC[C@]1(O)CC(O[C@@H]2CC(N(C)C)C(O)C(C)O2)c2c(cc3c(c2O)C(=O)c2c(O)ccc(O)c2C3=O)C1C(=O)OC (stereo partly specified)	-7%	/	/	/	/	10%
